# Assay results reported in PubChem BioAssay (NCI).
# About 79,000 compounds went through this panel and 15% of them were active in at least one assay; those are over-represented in the sample as a whole. Unmarked numbers belong to inactive results. The source made the active and inactive calls. No stated cut-off is given here; in the data, active means growth inhibition above about 70%; inactive means the rest.
# Assay: NCI Yeast Anticancer Drug Screen. Data for the bub3 strain (AID 167)
# Settings: S. cerevisiae bub3 mutant strain, at 5.0 µM (retest, dose inferred, filed as 0.5), hits give high values
# Procedure, shortened: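 Steps: expose the mutant yeast strain to compound; grow alongside vehicle-treated cultures; measure growth; express inhibition against the vehicle cultures.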
row,SMILES,growth inhibition
1,COc1ccc(CN2CCCN(Cc3ccc(OC)cc3OC)C2c2ccc(N(CCCl)CCCl)cc2)c(OC)c1,-8%
2,[Cl][Pt+2][Cl].[NH-]c1ccc([N+](=O)[O-])cc1[NH-],100% (active)
3,O=C(Oc1ccc(S(=O)(=O)F)cc1F)c1ccccc1Cl,6%
4,Oc1c(I)cc(I)cc1I,-5%
5,CCCCCCCCCCCCCCCC[N+](C)(C)CCOS(C)(=O)=O,99% (active)
6,CN(C)CC1(N)C(=O)NC(=O)NC1=O,0%
7,CC1=C(O)C(=O)C=C2C1=CC=C1[C@@]2(C)CC[C@@]2(C)[C@@H]3C[C@](C)(C(=O)O)CC[C@]3(C)CC[C@]12C,95% (active)
8,CCC[CH2][Sn]([CH2]CCC)([N]=C=S)[N]=C=S,94% (active)
9,O=C(C[n+]1ccccc1)C1CCc2ccccc2C1 (stereo not given),-2%
10,[Cl][Pt][Cl].c1ccc([AsH](CC[AsH](c2ccccc2)c2ccccc2)c2ccccc2)cc1,99% (active)
11,COc1cc(/C=C\[N+](=O)[O-])ccc1O,77% (active)
12,Cc1sc(Cc2ccccc2)nc1-c1ccc(N=Cc2ccc(N(CCCl)CCCl)cc2)cc1,2%
13,CC1(C)C2CCC([CH2][Hg][Cl])C1C2 (stereo not given),99% (active)
14,CC12C(=O)C=CCC1=CCC1C2CCC2(O)C(=O)OC3(C)C4CC5(C)C(COC16OC23C5C6=O)C(=O)O4 (stereo not given),14%
15,O=C(CBr)OCC(Br)CBr (stereo not given),99% (active)
16,S=c1[nH]c2ccccc2s1.[Pb],-4%
17,O=[N+]([O-])c1ccc(C(Br)Br)cc1,74% (active)
18,CC(C)(C)[Si](OC(=O)N(CCCl)CCCl)(c1ccccc1)c1ccccc1,-2%
19,CCCCCCCC[N+]12CN3CN(CN(C3)C1)C2,1%
20,CC(C=O)[Se]c1ccccc1 (stereo not given),11%

row,SMILES,growth inhibition
1,CCOP(=O)(N=Nc1cccnc1)OCC,1%
2,COc1cc(/C=C/c2ccc(OC)c(O)c2)cc(OC)c1,-4%
3,ClC1CCCCC1[Se](Cl)(Cl)C1CCCCC1Cl (stereo not given),8%
4,C/C(=N/NC(N)=S)c1ccc(Cl)cc1,41%
5,O=C(Nc1ccccc1)c1cc([N+](=O)[O-])ccc1O.[Ni],54%
6,CC1(C)N=C(N)N=C(N)N1c1ccc(OCCCCNC(=O)Nc2ccc(S(=O)(=O)F)cc2)c(Cl)c1,-3%
7,Nc1nc(N)c(-c2ccc(Cl)c(Cl)c2)c(COc2ccc(CNC(=O)Nc3cccc(S(=O)(=O)F)c3)cc2Cl)n1,0%
8,CC(=O)[O-].CC(=O)[O-].O=C(N/N=C/c1cc(Cl)cc(Cl)c1[OH2+])c1ccncc1.[Co+2],2%
9,CC(Br)C(=O)C(CCN(C)C)(c1ccccc1)c1ccc(Br)s1 (stereo not given),-11%
10,[N-]=[N+]=NC1(N=[N+]=[N-])C(=O)NN=C(c2ccccc2)C1=O (stereo not given),-3%
11,NC(=O)c1cc([N+](=O)[O-])c(Cl)c([N+](=O)[O-])c1Cl,66%
12,Nc1nc(N)c(-c2ccc(Cl)c(Cl)c2)c(CCc2ccc(CNC(=O)c3cccc(S(=O)(=O)F)c3)cc2)n1,-9%
13,CCOC(=O)C(Cl)Cl,1%
14,C1=C[N-]c2c3c(ccc2=C1)=CC=C[N-]3.C1=C[N-]c2c3c(ccc2=C1)=CC=C[N-]3.F[P-](F)(F)(F)(F)F.[Cu+2],48%
15,CCCCCCCCCCC(=O)O.[Pb],-1%
16,CN(Cc1ccccc1)CC(O)c1cccc(I)c1 (stereo not given),0%
17,CCOc1c(Br)cc(N=Cc2ccc(N(CCCl)CCCl)c(OC)c2)cc1Br,-11%
18,COC(=O)C1ON(c2ccccc2)C2c3ccccc3-c3ccccc3C12 (stereo not given),33%
19,COc1ccccc1C(Cc1ccc(N2C(N)=NC(N)=NC2(C)C)cc1)C(=O)Nc1ccc(S(=O)(=O)F)cc1 (stereo not given),-3%
20,O=[N+]([O-])c1cc([N+](=O)[O-])c(Cl)s1,99% (active)

# Same assay, conditions: S. cerevisiae bub3 mutant strain, at 50.0 µM (retest, dose inferred, filed as 5.0), hits give high values
row,SMILES,growth inhibition
1,COc1ccc(CN2CCCN(Cc3ccc(OC)cc3OC)C2c2ccc(N(CCCl)CCCl)cc2)c(OC)c1,-3%
2,[Cl][Pt+2][Cl].[NH-]c1ccc([N+](=O)[O-])cc1[NH-],95% (active)
3,O=C(Oc1ccc(S(=O)(=O)F)cc1F)c1ccccc1Cl,99% (active)
4,Oc1c(I)cc(I)cc1I,82% (active)
5,CCCCCCCCCCCCCCCC[N+](C)(C)CCOS(C)(=O)=O,99% (active)
6,CN(C)CC1(N)C(=O)NC(=O)NC1=O,8%
7,CC1=C(O)C(=O)C=C2C1=CC=C1[C@@]2(C)CC[C@@]2(C)[C@@H]3C[C@](C)(C(=O)O)CC[C@]3(C)CC[C@]12C,99% (active)
8,CCC[CH2][Sn]([CH2]CCC)([N]=C=S)[N]=C=S,97% (active)
9,O=C(C[n+]1ccccc1)C1CCc2ccccc2C1 (stereo not given),-3%
10,[Cl][Pt][Cl].c1ccc([AsH](CC[AsH](c2ccccc2)c2ccccc2)c2ccccc2)cc1,99% (active)
11,COc1cc(/C=C\[N+](=O)[O-])ccc1O,99% (active)
12,Cc1sc(Cc2ccccc2)nc1-c1ccc(N=Cc2ccc(N(CCCl)CCCl)cc2)cc1,96% (active)
13,CC1(C)C2CCC([CH2][Hg][Cl])C1C2 (stereo not given),98% (active)
14,CC12C(=O)C=CCC1=CCC1C2CCC2(O)C(=O)OC3(C)C4CC5(C)C(COC16OC23C5C6=O)C(=O)O4 (stereo not given),56%
15,O=C(CBr)OCC(Br)CBr (stereo not given),83% (active)
16,S=c1[nH]c2ccccc2s1.[Pb],-7%
17,O=[N+]([O-])c1ccc(C(Br)Br)cc1,99% (active)
18,CC(C)(C)[Si](OC(=O)N(CCCl)CCCl)(c1ccccc1)c1ccccc1,93% (active)
19,CCCCCCCC[N+]12CN3CN(CN(C3)C1)C2,-25%
20,CC(C=O)[Se]c1ccccc1 (stereo not given),67%

row,SMILES,growth inhibition
1,CCOP(=O)(N=Nc1cccnc1)OCC,-3%
2,COc1cc(/C=C/c2ccc(OC)c(O)c2)cc(OC)c1,98% (active)
3,ClC1CCCCC1[Se](Cl)(Cl)C1CCCCC1Cl (stereo not given),99% (active)
4,C/C(=N/NC(N)=S)c1ccc(Cl)cc1,94% (active)
5,O=C(Nc1ccccc1)c1cc([N+](=O)[O-])ccc1O.[Ni],99% (active)
6,CC1(C)N=C(N)N=C(N)N1c1ccc(OCCCCNC(=O)Nc2ccc(S(=O)(=O)F)cc2)c(Cl)c1,98% (active)
7,Nc1nc(N)c(-c2ccc(Cl)c(Cl)c2)c(COc2ccc(CNC(=O)Nc3cccc(S(=O)(=O)F)c3)cc2Cl)n1,20%
8,CC(=O)[O-].CC(=O)[O-].O=C(N/N=C/c1cc(Cl)cc(Cl)c1[OH2+])c1ccncc1.[Co+2],9%
9,CC(Br)C(=O)C(CCN(C)C)(c1ccccc1)c1ccc(Br)s1 (stereo not given),-5%
10,[N-]=[N+]=NC1(N=[N+]=[N-])C(=O)NN=C(c2ccccc2)C1=O (stereo not given),97% (active)
11,NC(=O)c1cc([N+](=O)[O-])c(Cl)c([N+](=O)[O-])c1Cl,97% (active)
12,Nc1nc(N)c(-c2ccc(Cl)c(Cl)c2)c(CCc2ccc(CNC(=O)c3cccc(S(=O)(=O)F)c3)cc2)n1,98% (active)
13,CCOC(=O)C(Cl)Cl,-5%
14,C1=C[N-]c2c3c(ccc2=C1)=CC=C[N-]3.C1=C[N-]c2c3c(ccc2=C1)=CC=C[N-]3.F[P-](F)(F)(F)(F)F.[Cu+2],99% (active)
15,CCCCCCCCCCC(=O)O.[Pb],-4%
16,CN(Cc1ccccc1)CC(O)c1cccc(I)c1 (stereo not given),35%
17,CCOc1c(Br)cc(N=Cc2ccc(N(CCCl)CCCl)c(OC)c2)cc1Br,-16%
18,COC(=O)C1ON(c2ccccc2)C2c3ccccc3-c3ccccc3C12 (stereo not given),86% (active)
19,COc1ccccc1C(Cc1ccc(N2C(N)=NC(N)=NC2(C)C)cc1)C(=O)Nc1ccc(S(=O)(=O)F)cc1 (stereo not given),-4%
20,O=[N+]([O-])c1cc([N+](=O)[O-])c(Cl)s1,99% (active)
